# A selection: hits, their analogues and other compounds. The true share with any hit is near 9.2%.
# Rab9 prom act: activators of Rab9 promoter; Huh7 Rab9 promoter-luciferase reporter, luminescence, 24 h; Potency, µM (highest dose often 9.22 µM), without a hit: at the top dose activation, negative = inhibition, hits mostly activators; 320,000 compounds, 2.8% hits; also: % of control where 0% means no effect; nearly all actives have a fitted effect of over 60% in size
#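 Steps: seed 1500 Huh7 Rab9-luc cells per well, rest 2 h at 37 °C; add compound in DMSO; incubate 24 h; add luciferase reagent, 10 min ambient; read luminescence.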
# ELG1 genotox: inducers of genotoxicity in HEK293T ELG1-luciferase cells | HEK293T ELG1-luciferase reporter, luminescence, 16 h | Potency, µM (series often up to 46 µM), for inactives: at the highest dose activity change, positive = activation, most hits filed as activators | 330,000 compounds, 1.3% hits | AID 504466; also: % of control where 0% means no effect; nearly all actives have a fitted effect of over 60% in size
#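 HEK293T cells expressing luciferase-tagged ELG1 were exposed to compound or DMSO vehicle for 16 hr at 37 °C and 5% CO2. Luciferase activity was then measured with ONE-Glo after 30 min at room temperature.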
# NPC1 prom act: activates the NPC1 promoter. Huh7 NPC1 promoter luciferase reporter, 24 h. Potency, µM (highest dose often 9.22 µM), for the others: top-dose activation, usual class: activators. 320,000 compounds, 2.4% hits; also: % of control where 0% means no effect; nearly all actives have a fitted effect of over 60% in size
#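 Readout is luciferase luminescence, reflecting NPC1 promoter activation in stably transfected Huh7 cells after 24 h compound exposure at 37 °C in reduced-serum medium with 10% FBS.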
# SMN2 splice enh: enhancers of SMN2 splice variant expression; HEK293 SMN2-luciferase splicing reporter, luminescence, 30-36 h; Potency, µM (series often up to 46.1 µM), for the others: at the highest dose activity change, positive = activation, actives largely listed as activators; 210,000 compounds, 2.8% hits; also: % of control where 0% means no effect; nearly all actives have a fitted effect of over 55% in size
#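 qHTS luciferase splicing reporter: luminescence rises when SMN2 exon 7 is included in transfected HEK293 cells. Compound exposure lasted 30-36 h at 37C, with 4.5 mM final sodium butyrate as control, followed by a ONE-Glo read.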
# ELG1 DNA repair: ELG1-dependent DNA repair inhibition; HEK293T ELG1-luciferase reporter, luminescence, 16 h; DNA damage induced by 5-fluorouridine; Potency, µM (series often up to 46.1 µM), for inactives: at the highest dose activity change, negative = inhibition, hits mostly inhibitors; 330,000 compounds, 2.3% hits; AID 504467; also: % is scaled to controls: 0 for no effect and ±100 for the full control effect; nearly all actives have a fitted effect of over 55% in size
#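 5-Fluorouridine DNA damage + compound/DMSO, 2,000 cells/well, 16 h, 37 °C/5% CO2. ONE-Glo, 30 min RT, luminescence. Readout = decrease in reporter signal.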
# FLuc modulator: inhibits or activates purified firefly luciferase, miR-21 counter-screen; P08659; 360,000 compounds, 6.9% hits; purified FLuc, Km substrates, luminescence inhibition; Potency, µM (doses to about 57.5 µM), for inactives: at the top dose activity change, negative = inhibition, hits mostly inhibitors;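 also: plate controls were vehicle for no effect and reference inhibitor for full effect; nearly all actives have a fitted effect of over 55% in size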
# Target sequence (P08659 whole entry, looked up): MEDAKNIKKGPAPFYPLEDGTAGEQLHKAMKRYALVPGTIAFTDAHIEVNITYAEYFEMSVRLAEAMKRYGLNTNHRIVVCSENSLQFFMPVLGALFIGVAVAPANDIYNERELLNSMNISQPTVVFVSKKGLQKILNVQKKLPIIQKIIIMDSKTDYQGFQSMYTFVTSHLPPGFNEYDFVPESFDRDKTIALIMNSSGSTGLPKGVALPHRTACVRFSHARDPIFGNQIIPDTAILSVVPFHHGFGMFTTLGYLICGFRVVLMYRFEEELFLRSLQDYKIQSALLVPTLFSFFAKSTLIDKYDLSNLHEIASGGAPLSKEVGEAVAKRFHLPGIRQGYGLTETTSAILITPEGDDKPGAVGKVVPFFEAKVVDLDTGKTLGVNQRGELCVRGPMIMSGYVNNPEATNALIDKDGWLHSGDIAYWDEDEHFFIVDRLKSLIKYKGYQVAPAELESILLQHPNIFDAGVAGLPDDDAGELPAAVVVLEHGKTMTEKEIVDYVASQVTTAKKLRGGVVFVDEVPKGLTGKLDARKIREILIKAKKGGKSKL
#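 Purified P. pyralis luciferase, 10 nM final, with Km-level 10 uM D-luciferin and 10 uM ATP in 50 mM Tris acetate pH 7.5, 10 mM Mg acetate, 0.01% Tween-20, 0.05% BSA; 6-point qHTS titration about 60 µM downward; luminescence read.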
# An asterisk follows results filed as active; ? = inconclusive; . = no result given; ! = a repeat was not active. Calls follow the shape of the dose curve; as a rule, active = well fitted curve in the direction sought with a large enough effect; inconclusive = small, poorly fitted or top-dose-only effect, or another doubt; inactive = no such curve, though single readings can be large; an effect the other way counts as inactive or inconclusive. Potency is read from the fitted curve at half-maximal effect.
SMILES,Rab9 prom act,ELG1 genotox,NPC1 prom act,SMN2 splice enh,ELG1 DNA repair,FLuc modulator
Cc1c(NC(=O)c2ccc(NC(=O)C3CC3)cc2)cccc1C(=O)O,7%,-2%,0%,.,-14%,15µM*
CCOCC(=O)Nc1ccc(-c2cn3cccnc3n2)cc1,3%,4%,-1%,13%,30%,?
NC(=O)C1CCN(c2nc(-c3ccc(F)cc3)cs2)CC1,1.4µM*!,0%,2.2µM*!,.,?,2%
COc1cc(CN2CCN(CC3CC3)CC2CCO)cc(OC)c1 (stereo not given),-8%,0%,-3%,.,-7%,2%
C/C(=N\NC(=O)c1cccc([N+](=O)[O-])c1)c1ccco1,1%,4%,2%,.,?,-12%
COc1ccc(CN2CCN(C(=O)C3CCC(CNS(=O)(=O)c4ccc(C)cc4)CC3)CC2)c(OC)c1OC (stereo not given),-27%,-8%,-6%,-28%,12µM*,0%
COc1ccc(NC(=O)N2CC[C@@]3(CCCN(C(=O)c4c(C)noc4C)C3)C2)cc1,.,.,.,-16%,.,.
COc1cccc(NC(=O)CN(C)CC(=O)Nc2ccc3c(c2)OCO3)c1,.,0%,.,.,-7%,.
Cc1ccc2nc(Cc3ccc(N)cc3)oc2c1,3.2µM*,12µM*,3.5µM*,?,?,13µM*
Cc1cccc(C)c1OCc1cc(C(=O)NCc2cn(C)nc2C)no1,2%,-6%,-5%,.,-5%,-2%
COc1ccc(-n2nc3ccc(NC(=O)c4c(OC)cccc4OC)cc3n2)cc1,.,.,.,-24%,.,?
CC(=O)Nc1cccc(NC(=O)CSc2nc(C3CC3)nc3ccccc23)c1,-2%,-27%,-11%,.,18µM*,-9%
CN(C)c1ccc(-c2nc(N3CCNCC3)c3ccccc3n2)cc1,.,.,.,11µM*,.,.
Nc1ccc(N=Nc2ccccc2)c2cccnc12,-17%,16%,18%,.,?,21µM*
COc1ccccc1CNC(=O)c1ccc(C)c(-n2cnc3cccnc32)c1,.,.,.,.,.,-2%
Cc1cc(C)c(NC(=O)CSc2nnc3[nH]c(=O)cc(C)n23)c(C)c1,.,.,.,.,.,4%
Cc1sc2nc3c(SC(C)C(=O)O)cc(C(=O)c4ccccc4O)cn3c(=O)c2c1C (stereo not given),-11%,5%,-5%,13%,10%,21µM*
COc1cccc(C(=O)Nc2c3c(nc4c2CCC4)CCCC3)c1,-3%,-1%,-1%,-1%,-1%,-2%
Cc1cc2oc(=O)c(CC(=O)NCCc3ccccc3F)c(C)c2c2occ(C(C)(C)C)c12,.,.,.,-2%,.,?
CCOc1ccc(-c2cc(CCCC(=O)NCCc3ccc(OCC)c(OCC)c3)no2)cc1,.,.,.,20%,.,9.5µM*
CCOc1nc(NCc2ccco2)nc(Nc2ccccc2F)n1,30%,?,29%,7.1µM*,?,-17%
CC1CC(NS(=O)(=O)c2cc3c4c(c2)CCN4C(=O)CC3)CC(C)(C)C1 (stereo not given),-1%,0%,-1%,.,?,7%
N#Cc1ccc(-c2cn3c(n2)SCC3)cc1,?,?,?,.,?,19µM*
COc1cccc(/C=C/C(=O)OCC(=O)NCc2ccco2)c1OC,1%,3%,1%,19%,8%,-15%
CC(=O)c1ccc(OCCCOc2cccc3cccnc23)cc1,-2%,-7%,-9%,.,13%,-12%
Cc1ccc(/C=N/Nc2ccnc3cc(Cl)ccc23)c(C)c1,-10%,-7%,-10%,-85%,18µM*,-18%
COc1ccccc1-n1cnnc1SCC(=O)Nc1cc(C(C)(C)C)nn1-c1ccccc1,1%,-7%,1%,-34%,?,-1%

# Bioassay records as filed in PubChem BioAssay.
